# Bioassay records (PubChem BioAssay)
# Most compounds without a hit are left out; they make up all but 0.4% or so of the library.
# GAA inh – qHTS Assay for Inhibitors of Human alpha-Glucosidase as a Potential Chaperone Treatment of Pompe Disease; AID 1466, 2008; 0.005% of 200,000 active; Potency, µM (top dose mostly 76.9 µM), for the others: at the highest dose activity change, negative = inhibition, hits mostly inhibitors; Lysosomal alpha-glucosidase (Homo sapiens), P10253; purified human GAA, 4-MU-alpha-glucoside fluorescence;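 also: potency is read from the fitted curve at half-maximal effect; plate controls were uninhibited enzyme wells for no effect and no-enzyme background for full effect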
#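 Human enzyme at 4 nM with 400 uM 4-methylumbelliferyl-alpha-D-pyranoside, citrate/phosphate buffer pH 5.0, 0.005% Tween-20, 20 min at room temperature. Compounds up to 77 uM. 4-MU fluorescence (Ex 365/Em 440) read after NaOH/glycine stop; AC50 from Hill fit.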
# GLA inh pH 4.5 – qHTS Assay for Inhibitors of Human alpha-Galactosidase at pH 4.5 | purified enzyme, 4-MU-alpha-Gal fluorescence, pH 4.5 | activity change, negative = inhibition, % at 105 µM | 230,000 tested, under 10 active | AID 1467, 2008;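 also: 0% = full activity with enzyme and -100% = basal without enzyme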
# Target sequence (P06280 whole entry, looked up): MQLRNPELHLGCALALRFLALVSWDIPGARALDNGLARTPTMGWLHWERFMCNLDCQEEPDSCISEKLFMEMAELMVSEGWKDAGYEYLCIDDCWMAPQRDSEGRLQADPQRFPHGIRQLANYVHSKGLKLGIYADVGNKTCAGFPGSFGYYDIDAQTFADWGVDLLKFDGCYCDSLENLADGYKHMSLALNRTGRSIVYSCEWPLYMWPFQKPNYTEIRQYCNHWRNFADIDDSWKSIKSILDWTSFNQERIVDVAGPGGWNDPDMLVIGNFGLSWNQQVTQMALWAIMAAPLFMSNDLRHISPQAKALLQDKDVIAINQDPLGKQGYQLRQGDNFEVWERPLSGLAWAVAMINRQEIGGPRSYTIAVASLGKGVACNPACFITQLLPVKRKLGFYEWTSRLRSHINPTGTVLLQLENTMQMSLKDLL
# GAA spleen mod – qHTS Assay for Inhibitors and Activators of Human alpha-Glucosidase From Spleen Homogenate; human spleen homogenate, 4-MU-alpha-glucoside fluorescence; Potency, µM (doses to about 79.9 µM), for inactives: at the top dose activity change, negative = inhibition, most hits filed as inhibitors; 0.006% of 240,000 active; AID 2112, 2009;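 also: potency is read from the fitted curve at half-maximal effect; 0% = enzyme with vehicle and -100% = no enzyme basal signal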
#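 Human spleen homogenate (1 ug) incubated with compounds and 1 mM 4-methylumbelliferyl-alpha-D-glucopyranoside in pH 5.0 citrate/phosphate buffer, 37 C, 40 min. Stopped at pH 10; 4-MU fluorescence (Ex 365/Em 440 nm); AC50 by Hill fit.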
# GLA spleen mod – qHTS Assay for Inhibitors and Activators of Human alpha-Galactosidase From Spleen Homogenate | Alpha-galactosidase A (Homo sapiens), P06280 | human spleen homogenate, 4MU-alpha-Gal fluorescence, 40 min | Potency, µM (doses to about 80 µM), for inactives: top-dose activity change, negative = inhibition, usual class: inhibitors | 0.008% of 240,000 active | AID 2107, 2009;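 also: potency is read from the fitted curve at half-maximal effect; 0% = enzyme with vehicle and -100% = no enzyme basal signal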
#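 Human spleen homogenate (1 ug) as enzyme source, 4-methylumbelliferyl-alpha-D-galactopyranoside 1 mM final, citrate/phosphate pH 5.0 with 0.01% Tween-20. Compounds 40 min at 37C, NaOH/glycine stop; fluorescence Ex 365/Em 440, Hill-fit AC50.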
# GAA glycogen mod – qHTS Assay for Inhibitors and Activators of Human alpha-Glucosidase Cleavage of Glycogen; Lysosomal alpha-glucosidase (Homo sapiens), P10253; recombinant GAA, glycogen substrate, Amplex Red glucose oxidase fluorescence; Potency, µM (titrated, usually from 76.4 µM), for the others: at the top dose activity change, negative = inhibition, usual class: inhibitors; 0.38% of 300,000 active;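 also: potency is read from the fitted curve at half-maximal effect; 0% = full enzyme reaction and -100% = no-enzyme basal signal; the screen sought inhibitors and activators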
#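 qHTS, 1536-well; enzyme 4 nM final; cpd up to 77 uM; substrate bovine liver glycogen 30 ug; 50 mM citrate/phosphate pH 5.0, 0.01% Tween-20; 37 C, 40 min; Amplex Red detection 45 min RT; Hill fit → AC50.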
# An asterisk follows results filed as active; u = inconclusive; x = not tested or not shown; [ ] = remark or other dose. Calls follow the shape of the dose curve; as a rule, active = well fitted curve in the direction sought with a large enough effect; inconclusive = small, poorly fitted or top-dose-only effect, or another doubt; inactive = no such curve, though single readings can be large; an effect the other way counts as inactive or inconclusive.
SMILES,GAA inh,GLA inh pH 4.5,GAA spleen mod,GLA spleen mod,GAA glycogen mod
O=C1c2cccc3cccc(c23)C(=O)N1CC1CCN(CC(O)COc2ccc3ccccc3c2)CC1 (stereo not given),-1%,5,-16%,-8%,25µM*
CC(N)CN (stereo not given),x,x,-12%,1%,x
Cc1noc(C)c1-c1ccc2ncnc(NCc3cccc(C(F)(F)F)c3)c2c1,x,x,3%,0%,x
FC(F)(F)c1ccccc1Cl,x,x,7%,2%,x
CCOC(=O)OCC1OC(C#Cc2ccccc2)C=CC1OC(=O)OCC (stereo not given),x,x,4%[17.4 µM],-3%[17.5 µM],x
O=C(c1ccc2ncsc2c1)N1CCN(c2ccccc2Cl)CC1,5%,u,4%,3%,-9%
Oc1ccc(O)c(Cc2nc3ccccc3s2)c1,-18%,-11,-3%,3%,5.6µM*
O=C(O)CN(CC(=O)O)c1ccccc1OCCOc1ccccc1N(CC(=O)O)CC(=O)O,x,x,-1%,-12%,x
Cc1ccccc1N(C(=O)c1ccccn1)C(C(=O)NCc1ccccc1)c1ccncc1 (stereo not given),x,x,x,x,-6%
CCOC(=O)c1[nH]c2ccc(OC)cc2c1NS(=O)(=O)c1ccc(OC)cc1OC,-1%,2,-11%,-6%,13µM*
C(=N\Nc1ccccn1)/c1c[nH]c2ccccc12,x,-10,0%,2%,35µM*
Cc1cc(Nc2nc3c(c(=O)n(C)c(=O)n3C)n2C)n(-c2ccc(Cl)cc2)n1,-19%,-6,2%,-2%,25µM*
Cc1cnc(C(=O)OCC(=O)C23CC4CC(CC(C4)C2)C3)cn1,x,x,x,x,1%[76.3 µM]
COc1ccc(C(=O)NNc2ccccc2)cc1OC,0%,-3,2%,2%,22µM*
CC[C@H](C)[C@H](NC(=O)[C@H](Cc1cnc[nH]1)NC(=O)[C@@H](NC(=O)[C@H](CCCNC(=N)N)NC(=O)[C@H](CCCCN)NC(=O)[C@H](CCCNC(=N)N)NC(=O)[C@H](CCCCN)NC(=O)[C@@H](N)CC(N)=O)[C@@H](C)CC)C(=O)NCC(=O)N1CCC[C@H]1C(=O)NCC(=O)N[C@@H](CCCNC(=N)N)C(=O)N[C@@H](C)C(=O)N[C@@H](Cc1ccccc1)C(=O)N[C@@H](Cc1ccc(O)cc1)C(=O)N[C@H](C(=O)N[C@H](C(=O)N[C@@H](CCCCN)C(=O)N[C@@H](CC(N)=O)C(=O)N[C@H](C(=O)N[C@H](C(=O)NCC(=O)N[C@H](C(=O)N[C@H](C(=O)N[C@@H](CS)C(=O)O)[C@@H](C)CC)[C@@H](C)O)[C@@H](C)CC)[C@@H](C)CC)[C@@H](C)O)[C@@H](C)O,x,x,6%,-5%,x
Cc1ccsc1/C=N/Nc1nc2ccccc2[nH]1,-7%,-1,0%,0%,6.3µM*
OCC1CCCN(C(=S)Nc2ccc(Nc3ccccc3)cc2)C1 (stereo not given),-12%,3,-8%,2%,25µM*
CC(C)(C)c1ccc(S(=O)(=O)/C=C\C#N)cc1,x,-3,-3%,13%,x
O=C(O)c1ccc(-c2ccc3cc(C45CC6CC(CC(C6)C4)C5)c(O)cc3c2)cc1,x,x,2%,-7%,x
Cc1c(N=Cc2ccco2)c(=O)n(-c2ccccc2)n1C,3%,8,-15%,-4%,10µM*
CC(=O)OCC1OC(C#Cc2ccc(C)cc2C)C=CC1OC(C)=O (stereo not given),x,x,7%[17.4 µM],1%[17.5 µM],x
CCSC[C@H](NC(=O)[C@H](C)N)C(=O)N[C@@H](CC(=O)O)C(=O)N[C@H](C(=O)N[C@@H](C)C(=O)N[C@H](C(=O)N[C@@H](CSCC)C(=O)N[C@H](C(=O)N[C@H](C(=O)N[C@@H](Cc1cnc[nH]1)C(=O)N[C@@H](CCCNC(=N)N)C(=O)N[C@@H](CC(C)C)C(=O)N[C@@H](C)C(=O)NCC(=O)N[C@@H](CC(C)C)C(=O)N[C@@H](CC(C)C)C(=O)N[C@@H](CO)C(=O)N[C@@H](CCCNC(=N)N)C(=O)N[C@@H](CO)C(=O)NCC(=O)NCC(=O)N[C@H](C(=O)N[C@H](C(=O)N[C@@H](CCCCN)C(=O)N[C@@H](CC(N)=O)C(=O)N[C@@H](CC(N)=O)C(=O)N[C@@H](Cc1ccccc1)C(=O)N[C@H](C(=O)N1CCC[C@H]1C(=O)N[C@H](C(=O)N[C@@H](CC(N)=O)C(=O)N[C@H](C(=O)NCC(=O)N[C@@H](CO)C(=O)N[C@@H](CCCCN)C(=O)N[C@@H](C)C(=O)N[C@@H](Cc1ccccc1)C(N)=O)C(C)C)[C@@H](C)O)C(C)C)C(C)C)C(C)C)[C@@H](C)O)C(C)C)[C@@H](C)O)[C@@H](C)O,x,x,2%,5%,x
COc1ccc(N2C(=O)CC(Nc3ccc(C)cc3)C2=O)cc1 (stereo not given),1%,0,-4%,2%,-18%
O=C1C=CC(=O)C2=C1C1c3ccccc3C2c2ccccc21,x,-8,-4%,4%,x
COc1cccc2c(SCC(=O)N/N=C/c3ccc(O)c(O)c3)cc(C)nc12,-9%,-7,8%,8%,3.1µM*
SMILES,GAA inh,GLA inh pH 4.5,GAA spleen mod,GLA spleen mod,GAA glycogen mod
O=C1CCCC2=C1Sc1ccccc1N2,x,3,8%,4%,7.1µM*
CCCCc1cc2c(cn1)=C(OC(=O)c1ccco1)C(C)(OC(=O)CC)C(=O)C=2 (stereo not given),x,8,-3%[17.4 µM],0%[17.5 µM],x
Cc1ccc(S(=O)(=O)NNC(=O)C(=O)NNc2ccccn2)cc1,0%,6,-8%,-1%,3.5µM*
COc1cc(-c2ccc(N=Nc3ccc4c(S(=O)(=O)O)cc(S(=O)(=O)O)c(N)c4c3O)c(OC)c2)ccc1N=Nc1ccc2c(S(=O)(=O)O)cc(S(=O)(=O)O)c(N)c2c1O,x,3,-2%,-2%,x
CCCCCCCC1(C)NC(=O)N(c2ccccc2)N1 (stereo not given),-12%,4,-9%,-5%,25µM*
Cc1cc(C)c2c(-n3cccc3)c(C(=O)NNS(=O)(=O)c3ccc(Cl)cc3)sc2n1,-16%,4,-5%,7%,20µM*
C=CC[n+]1c(-c2ccc(C)cc2)csc1Nc1ccc(NC(C)=O)cc1,3%,3,-2%,-18%,0%
Oc1ccccc1Nc1nc(NCC2CCCO2)c2ccccc2n1 (stereo not given),u,-9,1%,4%,8.8µM*
CC[C@H](C)[C@H](N)C(=O)N[C@H](C(=O)N[C@@H](CO)C(=O)N[C@@H](C)C(=O)N[C@H](C(=O)N[C@H](C(=O)NCC(=O)N[C@H](C(=O)N[C@@H](CC(C)C)C(=O)O)[C@@H](C)CC)C(C)C)C(C)C)[C@@H](C)CC,x,x,-5%,-5%,x
COc1ccc(OC)c(Nc2nc(=O)c3cccnc3s2)c1,u,9,2%,1%,28µM*
Cc1ccc([N+](=O)[O-])cc1Nc1nc(N2CCCC2)nc(N2CCCC2)n1,x,x,x,x,32µM*
COc1ccc(-c2cc(Nc3ccccc3NC(=O)C(F)(F)F)n(CCC#N)n2)cc1,-1%,0,-3%,4%,35µM*
O=C1CC(Nc2ccc(N3CCOCC3)cc2)C(=O)N1c1cccc(C(F)(F)F)c1 (stereo not given),-2%,2,-1%,4%,25µM*
COc1cccc(N2C(=O)CC(Nc3ccc(N4CCOCC4)cc3)C2=O)c1 (stereo not given),0%,2,-7%,8%,3.5µM*
O=C(Nc1ccccc1)Nc1ccc2ocnc2c1,0%,-4,3%,6%,-13%
CCCCN1CCC[C@H]1CNC(=O)c1cc(C#N)c2ccccc2c1OC,x,x,4%,7%,x
COc1cc(-c2nc3cnccn3c2Nc2ccc3c(c2)OCCO3)ccc1O,-8%,-3,-6%,-2%,7µM*
COC(=O)/C=C\c1cc(O)ccc1O,x,-22,3%,6%,x
